In the supplement of paper PMC13380429:

System: Vero E6 infected with SARS-CoV-2
Experiment: inhibition of SARS-CoV-2 cytopathic effect; higher = more antiviral protection, active = above 15
Settings: 48 h

Measured: inhibition of SARS-CoV-2 cytopathic effect

CC[C@H]1CN2CCc3cc(OC)c(OC)cc3[C@@H]2C[C@@H]1C[C@H]1NCCc2cc(OC)c(OC)cc21 [emetine]
inactive: 1 nM 1.59% | 8.33 nM 2.17% | 833.33 nM 11.6% | 10000 nM -11.1%
active: 100 nM 36.2%

C=CC(=O)N1CCC(Oc2cc3c(Nc4ccc(Cl)c(Cl)c4F)ncnc3cc2OC)CC1 [poziotinib]
inactive: 1 nM -7.08% | 8.33 nM -14.9% | 100 nM -15.1% | 833.33 nM -17.3% | 10000 nM -15.7%

CCCCCCCCCCCCCCCC[N+](C)(C)CCN(Cc1ccc(OC)cc1)c1ncccn1 [thonzonium]
inactive: 1 nM -1.08% | 8.33 nM -1.07% | 100 nM 3.19% | 833.33 nM -1.67% | 10000 nM -15.8%

CC(=O)Nc1ccc(NC(=S)NC(=O)c2ccc(C(C)(C)C)cc2)cc1 [tenovin-1]
inactive: 1 nM -0.23% | 8.33 nM 0.85% | 100 nM 1.6% | 833.33 nM -7.1% | 10000 nM -8.92%

CCCCc1nc(C)c(CC(=S)N(C)C)c(=O)n1Cc1ccc(-c2ccccc2-c2nnn[nH]2)cc1 [fimasartan]
inactive: 1 nM 0.68% | 8.33 nM -0.83% | 100 nM -1.61% | 833.33 nM 1.46% | 10000 nM -0.45%

Cc1ccc(NCCCc2ccccc2)c(N)c1 [NFKB-activation-inhibitor-II]
inactive: 1 nM -0.97% | 8.33 nM -0.96% | 100 nM -1.32% | 833.33 nM -1.12% | 10000 nM 2.24%

Cc1cccc(CN2CCN(C(c3ccccc3)c3ccc(Cl)cc3)CC2)c1 (stereo not given) [meclizine]
inactive: 1 nM 4.53% | 8.33 nM 3.44% | 100 nM 2.18% | 833.33 nM 4.25% | 10000 nM 3.46%

CN1[C@@H]2CC[C@H]1C[C@@H](OC(=O)C(CO)c1ccccc1)C2 (stereo not given in full)
inactive: 1 nM -2.22% | 8.33 nM -2.93% | 100 nM 1.96% | 833.33 nM 0.7% | 10000 nM 0.64%

CC1(C)CCC(C)(C)c2c1cc(C(=O)Nc1cc(F)c(C(=O)O)c(F)c1)c(O)c2Cl
inactive: 1 nM -1.01% | 8.33 nM -0.71% | 100 nM 0.11% | 833.33 nM 2.72% | 10000 nM 3.26%

COc1ccc2nc3[nH]nc(C)c3c(NCCOCCO)c2c1
inactive: 1 nM -3.38% | 8.33 nM -2.01% | 100 nM -3.28% | 833.33 nM -0.23% | 10000 nM -2.9%

CC1(C)CC[C@]2(NC(=O)C(C)(F)F)CC[C@]3(C)[C@H](C(=O)C=C4[C@@]5(C)C=C(C#N)C(=O)C(C)(C)[C@@H]5CC[C@]43C)[C@@H]2C1 [Omaveloxolone (RTA-408)]
active: 833.33 nM 17.2%
inactive: 1 nM 4.28% | 8.33 nM 6.39% | 100 nM 3.8% | 10000 nM -13.7%

CCNC(=O)CC[C@H](N)C(=O)O [L-theanine]
inactive: 1 nM -2.94% | 8.33 nM -3.55% | 100 nM -3.29% | 833.33 nM -0.63% | 10000 nM -0.81%

COc1ccsc1CNCC[C@@]1(c2ccccn2)CCOC2(CCCC2)C1
inactive: 1 nM -2.56% | 8.33 nM 3.9% | 100 nM 0.92% | 833.33 nM 1.29% | 10000 nM -0.28%

Cc1ccccc1NC(=O)Nc1ccc(CC(=O)N(C)[C@@H](CC(C)C)C(=O)NCC[C@H](NC(=O)[C@@H]2CCCN2S(=O)(=O)c2cc(Cl)cc(Cl)c2)C(=O)O)cc1
inactive: 1 nM -1.88% | 8.33 nM 0.66% | 100 nM -0.65% | 833.33 nM 0.17% | 10000 nM -3.63%

NS(=O)(=O)c1ccc(C(=O)O)cc1 [carzenide]
inactive: 1 nM -1.83% | 8.33 nM -0.09% | 100 nM 0.05% | 833.33 nM 2.39% | 10000 nM -0.52%

Cn1cc(C(=O)OCC2CCN(CCNS(C)(=O)=O)CC2)c2ccccc21
inactive: 1 nM -2.5% | 8.33 nM 4.63% | 100 nM 5.3% | 833.33 nM 6.93% | 10000 nM -0.18%

Cc1nc2n(c(=O)c1CCN1CCC(c3noc4cc(F)ccc34)CC1)CCCC2O (stereo not given) [paliperidone]
inactive: 1 nM -1.5% | 8.33 nM -3.74% | 100 nM -2.02% | 833.33 nM -3.59% | 10000 nM -4.1%

COc1ccc(C(=O)c2c(C)n(CCN3CCOCC3)c3ccccc23)cc1 [pravadoline]
inactive: 1 nM 3.43% | 8.33 nM 2.8% | 100 nM -0.1% | 833.33 nM -1.26% | 10000 nM -0.15%

Clc1ccc([C@]23CNC[C@H]2C3)cc1Cl [amitifadine]
inactive: 1 nM 0.8% | 8.33 nM 2.82% | 100 nM 0.87% | 833.33 nM 1.86% | 10000 nM 3.82%

O=C(O[C@@H]1Cc2c(O)cc(O)cc2O[C@@H]1c1cc(O)c(O)c(O)c1)c1cc(O)c(O)c(O)c1 [epigallocatechin-gallate-(-)]
inactive: 1 nM -3.81% | 8.33 nM 2.17% | 100 nM 0.79% | 833.33 nM 1.05% | 10000 nM 0.98%

O/N=C/c1ccc(-c2ccc(O)c(F)c2)c(Cl)c1O
inactive: 1 nM -3.41% | 8.33 nM -2.33% | 100 nM -2.06% | 833.33 nM -0.62% | 10000 nM -12.8%

CCCCNc1c(C(=O)OCC)c(C)nc2c1cnn2CC [tracazolate]
inactive: 1 nM -0.41% | 8.33 nM 1.49% | 100 nM -0.22% | 833.33 nM -2.81% | 10000 nM -1.99%

S=C(S)N1CCCC1 [pyrrolidine-dithiocarbamate]
active: 10000 nM 24.8%
inactive: 1 nM 2.71% | 8.33 nM 4.55% | 100 nM 4.28% | 833.33 nM 12.7%

CC(=O)c1cc2c(o1)C(=O)c1ccccc1C2=O [napabucasin]
inactive: 1 nM 0.24% | 8.33 nM 1.91% | 100 nM 1.42% | 833.33 nM 7.16% | 10000 nM -36.6%

Nc1nccc(-c2ccc3noc(-c4ccc(Cl)cc4)c3c2)n1 [PIM-1-Inhibitor-2]
inactive: 1 nM 0.72% | 8.33 nM -0.19% | 100 nM 3.66% | 833.33 nM 0.83% | 10000 nM 0.56%

COC(=O)N[C@H](C(=O)N1CCC[C@H]1C(=O)Nc1ccc([C@@H]2CC[C@@H](c3ccc(NC(=O)[C@@H]4CCCN4C(=O)[C@@H](NC(=O)OC)C(C)C)cc3)N2c2ccc(C(C)(C)C)cc2)cc1)C(C)C [ombitasvir]
inactive: 1 nM -0.82% | 8.33 nM -0.6% | 100 nM -0.7% | 833.33 nM -1.11% | 10000 nM -1.21%

CN1C[C@@H](NS(=O)(=O)N(C)C)C[C@@H]2c3cccc4c3c(cn4C)C[C@H]21 [mesulergine]
inactive: 1 nM -0.67% | 8.33 nM 0.79% | 100 nM 0.56% | 833.33 nM 0.39% | 10000 nM 1.25%

CCc1nc2c(C)nc(C)cc2n1-c1ccc(CCNC(=O)NS(=O)(=O)c2ccc(C)cc2)cc1 [grapiprant]
inactive: 1 nM -1.43% | 8.33 nM -2.32% | 100 nM -2.77% | 833.33 nM -5.47% | 10000 nM -1.61%

CN(C)CC[C@H](CSc1ccccc1)Nc1ccc(S(=O)(=O)NC(=O)c2ccc(N3CCN(Cc4ccccc4-c4ccc(Cl)cc4)CC3)cc2)cc1[N+](=O)[O-]
inactive: 1 nM -0.41% | 8.33 nM -0.39% | 100 nM -6.74% | 833.33 nM -16.3% | 10000 nM -20.2%

COc1ccc(-n2nc(C(F)(F)F)cc2-c2ccc(Cl)cc2)cc1
inactive: 1 nM 2.57% | 8.33 nM 3.29% | 100 nM 1.98% | 833.33 nM 1.58% | 10000 nM -5.13%

CCCCCCCCCCCCCCCCCCCCCC(=O)Nc1ccn([C@@H]2O[C@H](CO)[C@@H](O)[C@@H]2O)c(=O)n1 [enocitabine]
inactive: 1 nM -3% | 8.33 nM -4.05% | 100 nM -1.69% | 833.33 nM -5.11% | 10000 nM -4.84%

CCN1CCN(Cc2ccc(C(=O)Nc3ccc(C)c(Oc4ccc5c(c4)CC(=O)N5)c3)cc2C(F)(F)F)CC1
active: 10000 nM 56%
inactive: 1 nM -1.15% | 8.33 nM -1.24% | 100 nM 1.47% | 833.33 nM 3.18%

COc1cc(NC(C)CCCN)c2ncccc2c1 (stereo not given) [primaquine]
inactive: 1 nM 1.68% | 8.33 nM 2.25% | 100 nM 0.83% | 833.33 nM 1.27% | 10000 nM 3.23%

CCC/N=C1\S/C(=C\c2ccc(OC[C@H](O)CO)c(Cl)c2)C(=O)N1c1ccccc1C [ponesimod]
inactive: 1 nM -1.82% | 8.33 nM -0.6% | 100 nM -2.77% | 833.33 nM -2.51% | 10000 nM -0.58%

CC(C)NC(=O)c1ccc(C#Cc2ccncc2)cn1
inactive: 1 nM -1% | 8.33 nM 1.41% | 100 nM 2.79% | 833.33 nM 1.58% | 10000 nM 13.2%

CCc1ccc(/C=C2/SC(=S)NC2=O)cc1
inactive: 1 nM -2.34% | 8.33 nM -6.5% | 100 nM -4.03% | 833.33 nM 3.21% | 10000 nM 1.11%

CCc1cccc(CC)c1NC(=O)CN(CC(=O)O)CC(=O)O [etifenin]
inactive: 1 nM -0.66% | 8.33 nM 1.39% | 100 nM 0.25% | 833.33 nM 0.46% | 10000 nM 3.26%

N#CCCCSC(=N)N [kevetrin]
inactive: 1 nM -0.54% | 8.33 nM -2.73% | 100 nM -3.7% | 833.33 nM -3.14% | 10000 nM -0.14%

CO[C@@H]1[C@@H](O[C@@H]2O[C@H](C)[C@@H](O[C@H]3C[C@@](C)(O)[C@@H](OC(=O)CC(C)C)[C@H](C)O3)[C@H](N(C)C)[C@H]2O)[C@@H](CC=O)C[C@@H](C)[C@@H](O)/C=C/C=C/C[C@@H](C)OC(=O)C[C@H]1OC(C)=O [josamycin]
inactive: 1 nM 2.65% | 8.33 nM 0.07% | 100 nM -2.91% | 833.33 nM -1.73% | 10000 nM -7.02%
